This is one part of a sample in which hits are shown more often than they occur.
KDM5B inhibitor = blocks human KDM5B histone demethylase activity; KDM5B demethylase, FDH-coupled NADH fluorescence (FDH is formaldehyde dehydrogenase); Q9UGL1; Potency, µM (titrated, usually from 57.7 µM), most hits filed as inhibitors; hit rate 2.6% among 220,000; AID 1347165; active = well fitted inhibition curve with a large enough effect; also: 0% is about no effect; nearly all actives have a fitted effect of over 70% in size
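Measured: NADH fluorescence change, 30 min, RT. System: KDM5BΔAP 200 nM final, H3K4me3 peptide, α-KG, Fe(II), ascorbate, NAD⁺ plus FDH, pH 7.5 HEPES. Compounds: titrated, 10 min pre-incubation with enzyme.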
* hit, by the source's call; i = inactive. Potency is read from the fitted curve at half-maximal effect.

SMILES | KDM5B inhibitor
Cc1ccc(C)c(OCn2ccc(C(=O)NCc3cn(C)nc3C)n2)c1 | i
COc1ccc2[nH]cc(CCNC(=O)C3CC(=O)N(c4n[nH]c5cccc(F)c45)C3)c2c1 (stereo not given) | 22µM*
Cc1cccc(C(=O)NCCC(=O)NCc2ccccc2F)c1 | i
COc1ccc(S(=O)(=O)N2C[C@@H]3C[C@H](C2)c2c(NC(=O)Nc4ccccc4)ccc(=O)n2C3)cc1 | i
COc1ccc2[nH]c3c(c2c1)CCNC31CCN(Cc2ccc(F)c(F)c2)CC1 | i
COc1cccc(NC(=O)NC[C@@H]2C=C(C)[C@H](CC(=O)N3CCOCC3)C[C@H]2C(C)C)c1 | i
CCOc1ccc2c(n1)CCN(C(=O)C1CCOCC1)C2 | i
COCCN1CCCC(c2[nH]ccc2C(=O)NCCc2nc3ccccc3[nH]2)C1 (stereo not given) | i
Cc1[nH]c2ccc(F)cc2c1CC(=O)N1CCCC1 | i
O=C1CC2CCCC(C1)N2C(=O)c1cccc2[nH]ccc12 | 35µM*
Cc1nn(-c2ccccc2)c(C)c1CC(=O)NC1CCCN(Cc2ccccc2F)C1 (stereo not given) | i
CC(C)(C)c1ccc(-c2nnc(SCC(=O)N3CCCC3)n2C2CCCC2)cc1 | i
O=C(Cc1ccccc1)N1CCN(c2cc(-c3ccccc3)[nH]n2)CC1 | i
O=C(NCCC1CCN(Cc2ccccc2)CC1)C1CCN(c2cnn(Cc3ccccc3)c(=O)c2)C1 (stereo not given) | i
Cc1noc(-c2cccc(F)c2)c1C(=O)NCCCCc1ccccc1 | i
O=C(CSc1nnc(-c2ccccc2)c(-c2ccccc2)n1)NC1CCCCC1 | i
O=C(NCCc1ccc(Cl)cc1)c1nc(-c2cccc(F)c2)n2c1CCCCC2 | i
CC1CCCCC1NC(=O)c1cc(Sc2cccc(Cl)c2)nc2ccccc12 (stereo not given) | i
CCOC(=O)N1CCC(COc2ccc3c(cnn3CCC(=O)O)c2)CC1 | i
Cc1ccccc1Nc1cnc2ccc(-n3ccnc3)nn12 | i
COc1ccc(NC(=S)NNC(N)=O)cc1 | i
CCc1ccc(CNC(=O)Cn2nc(C)c3sc(C(C)C)nc3c2=O)cc1 | i
CC(C)Cc1c(C(C)C)sc(N)c1C#N | i
CCn1c(CO)nnc1C1CC(NC(=O)c2sccc2N)C1 (stereo not given) | 11µM*
CCOC(=O)c1ccc(-c2ccc(/C=C(/C#N)C(=O)N3CCOCC3)o2)cc1 | i
SMILES | KDM5B inhibitor
Cn1ccnc1C(=O)N1CCCCCNC(=O)[C@H]2C[C@H](C(=O)N3CCc4ccccc4C3)C[C@H]21 | i
O=C(NC1CC1)C(NCc1cccc(C(F)(F)F)c1)c1ccc(F)cc1 (stereo not given) | i
CCC(C(=O)Nc1ccc(OC)c(Cl)c1)n1nc(-c2cc(C)ccc2C)ccc1=O (stereo not given) | i
CN(C)c1cccc(C(=O)N2CCN(c3cc(-c4ccc(Cl)cc4)[nH]n3)CC2)c1 | 32µM*
CCCCC(=O)Nc1cccc(C)c1C | i
O=C(c1ccco1)N1CCC2(CC1)CC(N1CCN(c3ccccn3)CC1)CCO2 (stereo not given) | i
OC1CN(Cc2ccccc2)CCN(Cc2cn[nH]c2-c2ccc(Cl)cc2)C1 (stereo not given) | i
CN(C)C[C@@H]1CN(c2ncccn2)C[C@H]1NC(=O)c1cccn1C | 28µM*
COc1ccc(NC(=O)c2cc(C3CC3)nc3c2c(C)nn3-c2ccccc2)c(OC)c1 | i
O=C(NCc1ccccc1)Nc1ccc2oc(C3CC3)nc2c1 | i
COCc1ccc2c(c1)c(OC(C)(C)C(=O)Nc1ccn(C)n1)nn2Cc1cccnc1 | i
Cc1cnc(C)c(N2CCC(COc3cnc4c(ccn4CC(N)=O)c3)CC2)n1 | 35µM*
COc1ccc(-c2cc(-c3ccc([S+](C)(=O)[O-])cc3)cn3cncc23)cc1 | i
CN=c1scc(C)n1/N=C/c1ccco1 | i
Cc1cccc(CSCC(=O)N(C)C)c1 | i
CCc1noc(-c2cccn3c(CNC(=O)c4c(F)cccc4Cl)nnc23)n1 | 28µM*
CNc1nnc(SCc2coc(-c3ccccc3)n2)s1 | i
Cc1ccc(C(=O)NCC(C)C)cc1C | i
O=C(NCCc1ccc(Cl)cc1)c1cccs1 | i
CC(C)(C)OC(=O)N1CC(NCc2cccc(F)c2)C1 | i
Cc1cnc(C(=O)N[C@@H]2CCC[C@@H]2C(=O)NCc2c(C)n[nH]c2C)cn1 | i
Cc1ccccc1-c1cc(C(=O)NCCC(c2ccccc2)c2ccccc2)c2ccccc2n1 | i
COc1ccc(CCC(=O)N[C@H]2[C@@H]3CCO[C@@H]3[C@@H]2C2CCCC2)cc1OC | i
c1ccc(CCN2CCNc3cc(NCc4cccnc4)ncc3C2)cc1 | 35µM*
CCc1cccc(C)c1NC(=O)NCC(O)c1ccccc1 (stereo not given) | i
SMILES | KDM5B inhibitor
O=C(NCc1nnc2ccc(-c3ccccc3)nn12)c1ccco1 | 28µM*
Cc1nccn1Cc1nnc(C2CCN(C(=O)c3cnccn3)CC2)n1C | i
CN(C)c1cccc(C(=O)NCC2CCN(c3cc(-c4ccc(Cl)cc4)[nH]n3)CC2)c1 | 32µM*
O=C1CN(C(=O)Cc2ccc(F)cc2)C(c2ccc(F)cc2)c2cc(Cl)ccc2N1 (stereo not given) | i
N#Cc1c(NC(=O)CSc2ccccn2)sc2c1CCCCC2 | i
CN(Cc1nc2ccccc2n1C(F)F)S(=O)(=O)c1ccc(F)cc1 | i
Cc1nn2c(c1-c1ccccc1C(C)C)N(Cc1ccc(C(=O)O)s1)CCC2 | i
Cc1ccc(-c2cc(C(=O)N3CCOCC3)c3ccccc3n2)s1 | i
COc1cccc(-c2ccccc2NC(=O)C2CCN(Cc3ccc(F)cc3)CC2)c1 | i
COc1ccc(-c2nc(SC(C)C(=O)NCC(C)C)n[nH]2)c(OC)c1 (stereo not given) | i
Cc1ccc(NC(=O)C2CCCN(S(=O)(=O)c3ccc4[nH]c(=O)oc4c3)C2)cc1N(C)C (stereo not given) | i
CN1CCN(c2nnc(-c3ccc(Cl)cc3)c3ccccc23)CC1 | i
COc1cccc(NC(=O)NC[C@@H]2C=C(C)[C@H](CC(=O)N3CCN(c4ccccn4)CC3)C[C@H]2C(C)C)c1 | 32µM*
O=C(O)Cn1ccc2cc(OCCc3cccc(-c4ccc(Cl)cc4)c3)cnc21 | 35µM*
O=C(c1ccco1)N1CCCC(CCc2cccc(F)c2)C1 (stereo not given) | i
CN(CCc1noc(C2CN(Cc3ccc(Cl)c(F)c3)C2)n1)S(C)(=O)=O | i
CSc1ccc(NC(=O)c2cc3c(s2)CN(C2CC2)C3)cc1 | 22µM*
Cc1ccn(CCC(=O)N2CC(=O)N(C3CCCCC3)CC(OCc3ccccc3)C2)n1 (stereo not given) | i
Cc1ccc(CNC(=O)c2c(C)noc2-c2ccc3c(c2)OCO3)o1 | 25µM*
C#CCNC(=O)NC(CC)c1ccc(C)cc1 (stereo not given) | i
CCN(CC)c1ccc2nnc(CCC(=O)N3CCC(C)CC3)n2n1 | i
COc1ccc(-c2cc(C(=O)OC(C)C#N)c3ccccc3n2)cc1OC (stereo not given) | i
COc1ccc(N2CCN(C(=O)c3cnc(N4CCCC4)nc3C)CC2)cc1 | i
O=C(O)C1(n2cnc3ccccc32)CCN(c2nc3ccccc3s2)CC1 | i
Cc1nnc([C@@H]2CC(F)(F)CN2S(=O)(=O)c2cccc(F)c2)o1 | i
COc1cccc(NC(=O)Cc2cnc(-n3cccc3)s2)c1 | i
Cc1nn(CC(=O)N2CCN(C(=O)CC(C)C)CC2)c(=O)c2ccccc12 | i
CC(=O)N1CCc2[nH]cnc2C12CCN(C(=O)Cn1nccc1C)CC2 | i
COc1cccc(-c2cc3c(ccn3C(C)C)c(C(=O)NCc3c(C)cc(C)[nH]c3=O)n2)c1 | i
Cc1cc(C(=O)NC2CC2)c2cc(Br)ccc2n1 | i
